Data as given in the supplement of paper PMC6555819.

tested on: VDR:RXRa (NR concentration 270 nM, RXRa partner concentration 90 nM); experiment: PBM binding z-score (relative to random genomic background probes); higher = stronger binding; sequences stand for … in GC…GCGATTGACAGCGTAGAATGAAGG
Experimental: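 Protein-binding microarray (Agilent 4x180K custom design, double-stranded 60-nt probes: 5' GC cap, 34-nt variable region, 24-nt constant primer region; full probe sequence given). Purified or IVT nuclear receptor:RXRα heterodimers (3:1 NR:RXRα, mostly 270:90 nM) or homodimers were incubated for 1 h in PBS with 2% milk and no ligand, then detected with Alexa488 antibodies. Fluorescence from o1-orientation probes (~5 replicates averaged) was converted to z-scores against 500 random hg19 background probes. Variable regions are seed direct-repeat (DR0–DR5) sites, all their single-nucleotide variants and half-site ablations.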

Sequence | PBM binding z-score
ATAGGTAGGTTATCGGGTCATTCAGTTTGCGCAT | 5.32
ACTGGTTGGTCAGCTGAGGTCACACACAATTCGG | 4.57
CGAACTAGGTCAAGGACAGTGTATCTCCGCACGC | 1.78
GCGACTGGGGGATCAGCAGGTTACCATAACTTAA | 0.855
ACCATTAGTTGAGACGAGGGCAACCGATAGGTTG | 0.755
AATACAGGGTCACTAGGCCACAGTAGGTACGAAT | 4.27
TGTCAAAGTTCAGAGGTAACGTAAGTATCCACAC | 3.36
AGAACGAGGGCACGCTGAGTTGCTAGCAGAGTAG | 1.18
TCAGCTAGGTCAACGATGGTCAGCTAATCTGCTA | 1.53
TCATATAGGTAATACAGGTGAAAGTTGGCATCTA | 1.46
ACAGACGGGTGATGAAGGTAACTCAGGCTATCAT | 0.177
ACAGACATGTGAGTGAAGGTAACTCAGCTGGACG | -0.252
TCTATTCGTTGATTAGGGCAACCGAAACAGCGGA | 0.441
TAGCCTAGATCAGATCGGGCCAGTATACGCTATA | -0.89
CTACCAAGGTGAACAAGGTCGCTGATTACTATTC | 5.5
GCTAGCAGGGCATTTGGGTCACTCAATGACGGGC | 2.15
CAAACTAGGTCACGAACGGTCAAAGTCGAATGAC | 4.04
TCTAGTTGGTCAAAGGTCACACGCTCGAAATGCG | 5.38
TCATATAGGTAAATGCTACGTGAAAGTCCGATCT | 0.947
CCAGACAGGTGAAAGGTAAATCAGTCTGGTACGC | 0.701

Sequence | PBM binding z-score
TCTAGTAGTTGAAGGGCAACCGACGAGTCCGTTT | 0.266
TTACCGAGGTGAAGGTCGTTGATCCCTCTGTAGA | 1.5
CGTCCACGGTCAAGGTCAGTGAAAGAGACTCGAA | 1.43
ATCGAAAGGTCGTGAGGAGAGTATACAGAAAGGC | 3.11
TATACAGGGTCAAAGGCCAGAGAACGAATGTCGA | 4.77
CGTCCACGGTCAGAGAGGTCAGTGAATGCCGAGT | 4.97
GGAACGAGGGCAAGTTGTTAGCAGAGTTTGATGG | 0.88
CCGACTGGGCCAAAGGTCATTGATTCCAATGCTC | 4.58
CGAACTAGGTTAAGGACAGTGAATCTCCGCACGC | -0.159
TTACCAAGGTGAAAGGTCGTTCATGCACGCCTTG | 3.53
CCTTACGGGTCGCTCCAGGTTATAGCATCGGAGT | 1.1
GCTCGGAGGACATGGTCAGAGCTTTGTCCGTAGA | -0.753
TTACCAAGGTGAAGGTCGTTGAGCCCTCTGTAGA | 1
CCTAGTTTGTCAAGGTCACACACGCTATAGGTAC | 4.46
CCTACTGGGCCGCGAAAGGTCATTGATTCAGTGA | 3.74
ATATGTAGGTTAAGGGTCATCCAGGTTGGTTCGC | 5.91
CGAACTAGGTCAGAACAGGAGAGTGAAGGATGAT | 0.035
TGAATGAGGTTATAAGATCGGGGAACGTTGCAAA | 0.904
GCTAGTTGGTCAGTAAAAGGTCACACAGCGGTCG | 3.95
ATACCAAGGTGATCGTGAGGTCGTTAATACTAAC | 3.1
